PubChem BioAssay AID720517 (National Center for Advancing Translational Sciences (NCATS), 2013)
Records with an inconclusive call do not appear. Where a call stands in place of a potency, no number is given. Active and inactive are the calls of the source. The call rests on the fitted dose curve; in most records, active means well fitted activation curve with a large enough effect; inconclusive means small, poorly fitted or top-dose-only effect; inactive means flat fitted curve, though single readings scatter.

assay: qHTS for Inhibitors of Cell Surface uPA Generation: FP59 Counterscreen for Cherry-picked Compounds; conditions: FP59 anthrax toxin cytotoxicity counterscreen, cells; series mostly up to 115 µM
Potency means the concentration at half of the fitted maximal effect.

Structure (SMILES)	Potency
O=C(C[C@@H]1C/C=C\C[C@H](Cc2ccc(F)cc2)C(=O)OC[C@H]2CCCN2C1=O)N[C@H](CO)Cc1ccccc1	inactive
Cc1cccc(/C=N/Nc2cc(N3CCOCC3)nc(N3CCOCC3)n2)c1	inactive
C#CCN1C=C(C(=O)OCC)C(C)NS1(=O)=O (centres undefined)	inactive
Cc1nc2ccccc2c2oc(C(=O)Nc3ccc4c(c3)OCCO4)cc12	inactive
O=C(c1ccco1)N1CCN(c2ncccn2)CC1	inactive
CCOc1ccc(N(CC(=O)Nc2ccc(CC)cc2)S(=O)(=O)c2c(C)[nH]c(=O)[nH]c2=O)cc1	inactive
CN(C)S(=O)(=O)c1ccc(NC(=O)COC(=O)CC2CC3CCC2C3)cc1 (centres undefined)	inactive
CCOC(=O)C1=CC[C@@H](c2cc3ccc(OC)cc3n2C)N(S(=O)(=O)c2ccc(C)cc2)[C@H]1C(=O)OCC	inactive
C[C@@H](CSc1ccccc1)CN1CC[C@H](O)CCC1=O	inactive
COc1cccc(NC(=O)CN(C)C(=O)c2csc3c2CCCC3)c1	inactive
CSc1ccc(CNCCCN(C)C)cc1	inactive
CN1CCN(C2=Nc3ccccc3Oc3ccc(Cl)cc32)CC1	inactive
Cc1cccc(Nc2ccc(NCc3ccccc3)nn2)c1	inactive
O=C(COC(=O)Cn1cnc2ccccc21)NCc1ccc(F)cc1	inactive
Cc1cc(=O)n2nc(N3CCCC(C(=O)NCc4ccc(Cl)cc4)C3)sc2n1 (centres undefined)	inactive
COc1ccc(Cc2nnc(Nc3ccc(C)cc3)o2)cc1OC	inactive
CC1CCCN(C(=O)c2ccc(-c3ccccc3Cl)o2)C1 (centres undefined)	inactive
CCN(CC)C(=O)Cn1cc(/C=C(\C#N)C(=O)NC2CC2)c2ccccc21	inactive
COCCCN1CC23C=CC(O2)C(C(=O)O)C3C1=O (centres undefined)	inactive
Cc1ccc(CC2CC(=O)N(c3cc(C)ccc3C)C2=O)cc1 (centres undefined)	inactive

Structure (SMILES)	Potency
COCCN(C(=O)c1ccc(OC2CCN(S(=O)(=O)N(C)C)CC2)cc1)C(C)C	inactive
Cc1c(NC(=O)C(C)OC(=O)CCC2CCCC2)c(=O)n(-c2ccccc2)n1C (centres undefined)	inactive
CCOc1cc(C(=O)OCC(=O)c2cc(C)n(CC3CCCO3)c2C)ccc1OCC(=O)N1CCOCC1 (centres undefined)	inactive
Cc1ccnc(N2CCN(C(=O)CSc3nc4ccccc4nc3N3CCC(C)CC3)CC2)c1	65.6 µM (active)
O=C1CCCC/C1=C\Nc1ccc(S(=O)(=O)Nc2cnc3ccccc3n2)cc1	inactive
CC(C)c1ccc(SCc2noc(C(=O)NCC3CCCO3)c2C(=O)O)cc1 (centres undefined)	inactive
COc1ccccc1CNC(=O)CCn1c(=O)oc2ccccc21	inactive
Cc1ccc([C@H]2C(C(=O)O)=CC[C@@H](c3cccc(C)c3)N2S(=O)(=O)c2ccc(C)cc2)cc1	inactive
CCc1nnc(NC(=O)CSc2nnnn2-c2cccc(C(C)=O)c2)s1	inactive
NC(=O)CC[C@H](NC(=O)c1ccc(F)cc1)C(=O)OCC(=O)Nc1c(F)c(F)c(F)c(F)c1F	inactive
CCOC(=O)C1(CC2CCCCO2)CCN(Cc2nccn2-c2cccc(C)c2)CC1 (centres undefined)	inactive
Cc1cccc(CCNC(=O)Cc2ccc(NC3=NC4CS(=O)(=O)CC4S3)cc2)c1 (centres undefined)	inactive
COC(=O)/C(C#N)=C\c1c(OC)[nH]c2ccccc12	inactive
C[C@@H](NC(=O)c1nc[nH]c1C(=O)NCc1ccc(CNC(=O)OC(C)(C)C)cc1)c1ccccc1	58.5 µM (active)
CC(=O)c1cccc(NC(=O)N2C3CCC2CC(O)(c2cccnc2)C3)c1 (centres undefined)	inactive
COc1ccc(C2NC(=O)CCC2[N+](=O)[O-])c(OC)c1OC (centres undefined)	inactive
C=CCn1c(=O)c(C(=O)NCCc2ccc(Cl)cc2)c(O)c2cc(OC)c(OC)cc21	inactive
OC(COc1ccc(Br)cc1)CN1CCN(c2ccccc2)CC1 (centres undefined)	inactive
COc1ccccc1NS(=O)(=O)c1cc(NC(=O)CCc2nc3ccccc3c(=O)[nH]2)ccc1C	inactive
